# In ChEMBL document CHEMBL3988442, “University of Dundee, Small-Polar-MMV Screening Library” (2021):
# Biological target: AMP-activated protein kinase, AMPK (Homo sapiens) (UniProt P54646+O43741+P54619+Q9UGJ0+Q9Y478+Q13131+Q9UGI9)
# Assay: AMP-dependent Kinase enzyme assay. An in vitro enzyme assay that detects ADP turnover that is directly proportional to AMPK activity. This uses naive AMPK that is activated during the assay with MK-8722
# Type: functional
# Design: scale not given: direction of the effect not stated beside the values
# Details: 30 µM
row,Compound,Percent Effect
1,Cc1ccc(C(=O)NCCC2CN(C3CCCC3)CCO2)c(C)c1 (stereo not given),4.11%
2,Cc1nnc(NC(=O)c2c3c(nn2C2CCS(=O)(=O)C2)CCC3)s1 (stereo not given),-6.11%
3,CCn1cnnc1CCNC(=O)CCNC(=O)c1ccccc1F,-0.474%
4,CC(C)c1nc(CN2CCN(C(=O)OC(C)(C)C)C(C)C2)no1 (stereo not given),1.33%
5,COc1ccc(CC2(CO)CCN(c3cc(N)ncn3)CC2)cc1,8.25%
6,CCc1ccc(CCn2cnc(C#N)n2)cc1,-0.907%
7,O=C(Nc1ccc(Br)cc1F)c1ccc(N2CCCCC2)nn1,1.92%
8,CCCN1CCC(CC(=O)NCc2cc(O)ncn2)CC1,-4.63%
9,N#Cc1ccc(CN(CCF)Cc2cccc(F)c2)cc1,-7.25%
10,Cc1cncc(C2CCN(Cc3cnc(C)nc3)CC2)n1,9.99%
11,CC(C)(CNC(=O)c1ccco1)CNC(=O)c1ccco1,-2.53%
12,Cc1noc(CS(=O)(=O)c2cc(F)ccc2F)n1,-0.296%
13,Cc1nc(COC(=O)c2cccc3c2OCCO3)no1,-12.1%
14,NC(=O)C1CCN(CCCNC(=O)Nc2nncs2)CC1,1.35%
15,CN(Cc1ccc(-n2cccn2)cc1)C[C@@H]1CCCN2CCCC[C@H]12,5.54%
16,O=C1OC2(CCN(CC3CCCO3)CC2)CN1CCc1ccccc1 (stereo not given),-11.7%
17,Cc1cc(C)n(CCN2CCC(N(C)Cc3nnc(C)n3C)C2)n1 (stereo not given),3.54%
18,CCC(NC(=O)c1cc(NC(C)=O)ccc1Cl)c1cc(C)ccn1 (stereo not given),2.39%
19,CN(Cc1ccc(F)c(F)c1)Cc1cc2c(cc1Br)OCCO2,-7%
20,Cc1ccc(CCCC(=O)N2CCC(=O)Nc3cccnc32)s1,-8.96%

row,Compound,Percent Effect
1,Cc1ccc(N2CC[C@@]3(O)CCN(S(C)(=O)=O)C[C@H]3C2)nn1,0.414%
2,COCCN1C(=O)[C@H]2CC[C@@H]1CN(S(=O)(=O)c1ccc(OC)cc1)C2,13.1%
3,CCc1ccc(C(=O)NC2CCCN(c3ccn(C)n3)C2=O)o1 (stereo not given),-0.669%
4,COCCN(Cc1cnn(C)c1)c1nc2c(s1)c(C)nn2C,-0.701%
5,CC1CCN(CCNC(=O)c2sccc2C2CC2)CC1,5.67%
6,Cc1ncsc1CCN(C)Cc1ccc(Br)o1,-1.27%
7,CC(C)c1nnc(CN2CCc3ccc(S(N)(=O)=O)cc32)o1,-0.483%
8,O=C(CCc1nc(-c2ccsc2)no1)NCC1CCN(C2CC2)C1 (stereo not given),1.07%
9,COCCN1CCCC(c2nccnc2-c2cccc(Cl)c2)C1 (stereo not given),-11.9%
10,O=C1NCCN2CCN(Cc3ccc(Cl)c(Cl)c3)CC12 (stereo not given),-0.338%
11,Cc1nccc(CNC(=O)NCCC(=O)N2CCCc3ccccc32)n1,-8.67%
12,COCc1nc(CN2CCN(c3ccc(OC)cc3)C(=O)C2C)no1 (stereo not given),6.42%
13,CCc1nc(CNc2cc(C)nc(-c3cccnc3)n2)cs1,-0.151%
14,Cc1nccn1CCCN1CCCC(c2ccccc2)C1 (stereo not given),-4.4%
15,COc1nccc(N2CC[C@@H](N3CCC(O)CC3)[C@H](O)C2)c1C#N,5.62%
16,O=C(C1CC(c2ccccc2)=NO1)N1CCCCc2ccccc21 (stereo not given),4.65%
17,Cc1cc(C)n(CCN(C)c2ccc(-c3nc(C4CC4)no3)cn2)n1,5.62%
18,CCNC(=O)CN(CC)C(=O)c1csc(Cc2ccccc2F)n1,4.98%
19,CN1CC(c2n[nH]c(=O)n2-c2cccc(Cl)c2)CC1=O (stereo not given),-12.1%
20,COc1cc2c(cc1CNCc1cccnc1-n1cccn1)OC(C)C2 (stereo not given),5.16%
